Data on 15 compounds can be found in PubChem BioAssay.

A short description of assay [1]: kinase inhibitors against Plasmodium liver-stage infection, cell-based, known kinase inhibitor set, luminescence, hepatoma host viability (AID 624392).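 Note: infected cells incubated roughly two days before readout.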 The conditions noted are these: Plasmodium liver stage in hepatoma cells, luciferase luminescence, concentration not given here; liver cell % of control: measured here: host liver cell viability; parasite % of control: stronger effect = lower value.

A short description of assay [2]: modulators of glucocorticoid suppression of NF-kB, cell-based, luciferase, IL-1B stimulus, dexamethasone (AID 624486).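 For percent of negative control (+Dex): 100% = mean signal of vehicle control wells on the plate.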 The conditions noted are these: NF-kB luciferase reporter, IL-1B + dexamethasone, luminescence; percent of negative control (+Dex): actives lie on both sides, concentration not given here; z-score: measured here: IL-1B alone, no Dex. In general terms: A reporter such as luciferase makes a cellular process visible.

The nature of assay [3]: kinase inhibitors altering Pseudomonas killing of worms, whole organism (AID 651566).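 Note: tested at 14 µM; sign flipped so higher z means a lower ratio.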 The following applies: C. elegans killed by P. aeruginosa, survival ratio.
Assay [4] in a line: activators of macrophage pro-inflammatory response, cell-based, murine, luminescence (AID 652131). The conditions noted are these: murine macrophage pro-inflammatory reporter, stronger effect = higher value.
Assay [5] has as its target Cellular tumor antigen p53 (Homo sapiens) (UniProt P04637). Put plainly: kinase inhibitors altering GFP-p53 stability in HPV16-positive cells, imaging, known kinase inhibitor set, EGFP/DsRed ratio (AID 1053116).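 Note: cells exposed to compounds for 24 h at 37 °C before reading.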 The following applies: stronger effect = higher value; EGFP object count: measured here: GFP-p53 positive objects count.
A short description of assay [6]: IRF3 reporter activation in THP-1 macrophages, cell-based, PMA-stimulated THP-1, luminescence (AID 1053176). The following applies: PMA-differentiated THP-1, IRF3 reporter luminescence; stronger effect = higher value.
Assay [7] is described as follows: survival rescue of mitochondrial mutant cells in low glucose, primary screen, MELAS cybrids, Rieske KO mouse fibroblasts, CellTiter-Glo (AID 1508586;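 active = mean z-score across replicates of 1.96 or higher in either the MELAS or the Rieske mutant cell line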;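 note: z relative to plate mean and SD of compound and empty wells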). On the technique in general: ATP-based viability assays read luminescence as a measure of living cells.
Setting [8] is: MELAS cybrid survival, CellTiter-Glo 48 h, stronger effect = higher value.
Where [9] appears, read: Rieske KO mouse fibroblast survival, CellTiter-Glo 72 h.

Each structure is given as a SMILES string. The source made the active and inactive calls. Unless noted, the rule behind the calls is not given here.

Sequence of Cellular tumor antigen p53 (Homo sapiens) (P04637 whole entry, looked up): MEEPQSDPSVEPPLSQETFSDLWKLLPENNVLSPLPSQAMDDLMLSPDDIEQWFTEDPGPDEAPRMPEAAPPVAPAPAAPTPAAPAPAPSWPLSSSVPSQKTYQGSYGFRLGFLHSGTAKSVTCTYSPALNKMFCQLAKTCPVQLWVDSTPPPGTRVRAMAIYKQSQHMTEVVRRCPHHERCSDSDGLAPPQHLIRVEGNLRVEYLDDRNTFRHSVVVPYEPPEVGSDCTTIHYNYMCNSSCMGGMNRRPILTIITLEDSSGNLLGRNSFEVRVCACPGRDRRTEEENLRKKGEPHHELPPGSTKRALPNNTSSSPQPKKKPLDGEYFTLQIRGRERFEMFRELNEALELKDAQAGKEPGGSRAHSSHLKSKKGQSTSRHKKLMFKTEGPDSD

Regarding `COC(=O)Nc1nc2ccc(Oc3ccc(NC(=O)Nc4ccccc4)cc3)cc2[nH]1`, the liver cell % of control in assay [1] is 96.2%. Also, in assay [1], the parasite % of control was 260% (inactive). Besides, the percent of negative control (+Dex) in assay [2] is 112% (inactive). The z-score in assay [2] is 1.13; in assay [3], 0.065 (inactive); in assay [4] it was 0.608 (inactive); in assay [7] (setting [8]), -0.73 (inactive); in assay [7] (setting [9]), -0.00674. Also, in assay [5], the EGFP object count came out at 17.5. Moreover, in assay [5], the EGFP/DsRed ratio was 0.664 (inactive). Also, the fraction signal in assay [6] was -0.0025 (inactive).
`NS(=O)(=O)c1ccc(N=Nc2c(O)[nH]c3ccc(C(=O)NCc4ccncc4)cc23)cc1`: in assay [1], the liver cell % of control came to 77.7%. Also, the parasite % of control in assay [1] was 86.4% (inactive). Besides, the percent of negative control (+Dex) in assay [2] is 95% (inactive). Moreover, the z-score in assay [2] was -0.595; in assay [3], -0.105 (inactive); in assay [4] it was 0.051 (inactive); in assay [7] (setting [8]), -0.207 (inactive); in assay [7] (setting [9]) it was -0.126. Further, in assay [5], the EGFP object count came to 8. Besides, the EGFP/DsRed ratio in assay [5] was 0.126 (inactive). Besides, the fraction signal in assay [6] was -0.001 (inactive).
For `CN1CCN(CCCNc2nc3ccc(Oc4ccc(NC(=O)Nc5cc(C(F)(F)F)ccc5F)cc4)cc3[nH]2)CC1`, the liver cell % of control in assay [1] is 95.2%. For the same compound, the parasite % of control in assay [1] is 94.4% (inactive). Besides, the percent of negative control (+Dex) in assay [2] was 97.5% (inactive). The z-score in assay [2] is 0.025; in assay [3], -0.94 (inactive); in assay [4], 1.21 (inactive); in assay [7] (setting [8]) it was -0.0444 (inactive); in assay [7] (setting [9]), -0.286. Moreover, the EGFP object count in assay [5] was 3.5. In addition, the EGFP/DsRed ratio in assay [5] was 0.103 (inactive). The fraction signal in assay [6] is -0.0045 (inactive).
`CC1=C(C(=O)Nc2ccc3[nH]ncc3c2)C(c2ccc(Cl)c(Cl)c2)CC(=O)N1` (stereo not given) registered a liver cell % of control in assay [1] of 100%. For the same compound, in assay [1], the parasite % of control was 160% (inactive). In assay [2], the percent of negative control (+Dex) is 83.5% (inactive). Further, the z-score in assay [2] is -1.08; in assay [3], -0.52 (inactive); in assay [4] it was -0.714 (inactive); in assay [7] (setting [8]) it was -0.00134 (inactive); in assay [7] (setting [9]), -0.0171. Further, the EGFP object count in assay [5] came out at 2. Moreover, the EGFP/DsRed ratio in assay [5] is 0.0149 (inactive). In addition, the fraction signal in assay [6] was -0.0025 (inactive).
As to `NC(=O)c1sc(-n2cnc3ccc(C(F)(F)F)cc32)cc1OCc1ccccc1Br`, the liver cell % of control in assay [1] is 104%. The parasite % of control in assay [1] was 160% (inactive). In assay [2], the percent of negative control (+Dex) is 98.5% (inactive). For the same compound, the z-score in assay [2] is 0.57; in assay [3], -0.455 (inactive); in assay [4] it was -0.965 (inactive); in assay [7] (setting [8]), -0.166 (inactive); in assay [7] (setting [9]), -0.246. Also, the EGFP object count in assay [5] is 4. Further, the EGFP/DsRed ratio in assay [5] is 0.119 (inactive). Moreover, in assay [6], the fraction signal is 0.007 (inactive).
Consider `CCCNc1cccc(-n2ncc3c(N/N=C/c4ccncc4)ncnc32)c1`, for which, in assay [1], the liver cell % of control is 95.8%. Further, the parasite % of control in assay [1] was 39.7% (inactive). In addition, the percent of negative control (+Dex) in assay [2] was 90% (inactive). The z-score in assay [2] is -0.38; in assay [3] it was 0.37 (inactive); in assay [4] it was -1.11 (inactive); in assay [7] (setting [8]) it was 1.12 (inactive); in assay [7] (setting [9]), -0.108. Besides, the EGFP object count in assay [5] was determined as 8.5. The EGFP/DsRed ratio in assay [5] was 0.328 (inactive). The fraction signal in assay [6] was -0.005 (inactive).
For the compound `O=C(Nc1n[nH]c2cc(-c3ccc(F)cc3)ccc12)C1CC1`, the liver cell % of control in assay [1] stood at 152%. For the same compound, the parasite % of control in assay [1] is 140% (inactive). The percent of negative control (+Dex) in assay [2] was 115% (inactive). Further, the z-score in assay [2] was 1.05; in assay [3], 0.27 (inactive); in assay [4], 0.642 (inactive); in assay [7] (setting [8]), -1.18 (inactive); in assay [7] (setting [9]), -0.329. In assay [5], the EGFP object count stood at 3. In addition, the EGFP/DsRed ratio in assay [5] is 0.145 (inactive). Also, the fraction signal in assay [6] is -0.001 (inactive).
In assay [1], `CCn1cc(-c2ccnc3[nH]ccc23)c(-c2cccc(NC(=O)Nc3ccc(OCc4ccccc4)cc3)c2)n1` returned a liver cell % of control of 76%. In addition, the parasite % of control in assay [1] is 95.6% (inactive). The percent of negative control (+Dex) in assay [2] was 93.5% (inactive). The z-score in assay [2] was 0.135; in assay [3], -1.14 (inactive); in assay [4], -1.24 (inactive); in assay [7] (setting [8]), 0.828 (inactive); in assay [7] (setting [9]) it was 0.137. For the same compound, the EGFP object count in assay [5] is 6.5. Moreover, in assay [5], the EGFP/DsRed ratio was 0.11 (inactive). Further, the fraction signal in assay [6] is -0.0115 (inactive).
In the case of `NS(=O)(=O)c1ccc(N=Nc2c(O)[nH]c3ccc(C(=O)NCCc4cnc[nH]4)cc23)cc1`, in assay [1], the liver cell % of control came to 82.2%. Further, the parasite % of control in assay [1] is 110% (inactive). The percent of negative control (+Dex) in assay [2] was 85.5% (inactive). The z-score is -0.045 in assay [2]; -1.15 (inactive) in assay [3]; -0.108 (inactive) in assay [4]; 0.0573 (inactive) in assay [7] (setting [8]); -0.291 in assay [7] (setting [9]). Also, the EGFP object count in assay [5] is 7.5. The EGFP/DsRed ratio in assay [5] was 0.141 (inactive). Moreover, in assay [6], the fraction signal was -0.0145 (inactive).
For the compound `COc1ccc(-c2cc3c(N)ncnc3o2)cc1`, in assay [1], the liver cell % of control was found to be 106%. Also, the parasite % of control in assay [1] is 203% (inactive). In addition, the percent of negative control (+Dex) in assay [2] was 118% (inactive). In addition, the z-score is 2.92 in assay [2]; 0.775 (inactive) in assay [3]; 1.8 (inactive) in assay [4]; 1.14 (inactive) in assay [7] (setting [8]); 0.359 in assay [7] (setting [9]). For the same compound, the EGFP object count in assay [5] came to 6.5. In assay [5], the EGFP/DsRed ratio is 0.215 (inactive). The fraction signal in assay [6] is -0.014 (inactive).
`Nc1nc(-c2ccc(F)cc2)c(-c2ccc3ncccc3n2)s1`: in assay [1], the liver cell % of control is 158%. Moreover, in assay [1], the parasite % of control is 131% (inactive). The percent of negative control (+Dex) in assay [2] is 85.5% (inactive). The z-score in assay [2] is 0.965; in assay [3] it was -0.035 (inactive); in assay [4] it was -0.162 (inactive); in assay [7] (setting [8]), 0.38 (inactive); in assay [7] (setting [9]), 0.128. The EGFP object count in assay [5] was 6. In addition, the EGFP/DsRed ratio in assay [5] was 0.152 (inactive). The fraction signal in assay [6] is -0.002 (inactive).
In assay [1], `Cc1nnc(-c2cccc(-c3ccc(C(=O)NCC4CC4)cc3)c2)o1` had a liver cell % of control of 102%. Further, in assay [1], the parasite % of control was 99.2% (inactive). Further, in assay [2], the percent of negative control (+Dex) is 89.5% (inactive). Further, the z-score is -0.24 in assay [2]; 0.175 (inactive) in assay [3]; -0.114 (inactive) in assay [4]; 0.518 (inactive) in assay [7] (setting [8]); 0.121 in assay [7] (setting [9]). The EGFP object count in assay [5] came to 4. The EGFP/DsRed ratio in assay [5] is 0.0445 (inactive). Further, the fraction signal in assay [6] was -0.01 (inactive).
`O=C1Nc2ccc(-c3cccnc3)cc2/C1=C\c1cc(Br)c(O)c(Br)c1` showed a liver cell % of control in assay [1] of 174%. In addition, the parasite % of control in assay [1] is 13.3% (inactive). Further, the percent of negative control (+Dex) in assay [2] was 102% (inactive). For the same compound, the z-score was -0.125 in assay [2]; 0.98 (inactive) in assay [3]; 0.575 (inactive) in assay [4]; -0.192 (inactive) in assay [7] (setting [8]); -0.185 in assay [7] (setting [9]). The EGFP object count in assay [5] is 1.5. Further, in assay [5], the EGFP/DsRed ratio is 0.0182 (inactive). Also, in assay [6], the fraction signal is -0.0065 (inactive).
For `CC1=C(C(=O)Nc2ccc3[nH]ncc3c2)C(c2ccc3ccccc3c2)CC(=O)N1` (stereo not given), the liver cell % of control in assay [1] was 109%. For the same compound, in assay [1], the parasite % of control was 30% (inactive). Further, in assay [2], the percent of negative control (+Dex) was 79% (inactive). For the same compound, the z-score was -1.06 in assay [2]; -0.24 (inactive) in assay [3]; 0.091 (inactive) in assay [4]; 0.693 (inactive) in assay [7] (setting [8]); -0.221 in assay [7] (setting [9]). Moreover, the EGFP object count in assay [5] is 3. For the same compound, the EGFP/DsRed ratio in assay [5] is 0.432 (inactive). Moreover, in assay [6], the fraction signal is -0.014 (inactive).
`CC(C)COC(=O)c1ccc2[nH]c(O)c(C=Nc3ccc(S(N)(=O)=O)cc3)c2c1` came in with a liver cell % of control in assay [1] of 61%. Moreover, the parasite % of control in assay [1] is 105% (inactive). Also, in assay [2], the percent of negative control (+Dex) was 108% (inactive). Also, the z-score in assay [2] was 0.975; in assay [3], 0.47 (inactive); in assay [4] it was -1.9 (inactive); in assay [7] (setting [8]), -0.896 (inactive); in assay [7] (setting [9]), 0.112. In addition, the EGFP object count in assay [5] was found to be 3.5. Besides, the EGFP/DsRed ratio in assay [5] was 0.0968 (inactive). Besides, the fraction signal in assay [6] was -0.013 (inactive).
